Compound activity as filed in PubChem.
This is a sample that favours compounds with a hit; in the whole collection about 7.4% have one here.
Rab9 promoter act = qHTS Assay for Rab9 Promoter Activators; Potency, µM (top dose mostly 9.22 µM), without a hit: top-dose activation, negative = inhibition, hits mostly activators; 320,000 compounds, 2.8% hits; Huh7 Rab9 promoter-luciferase reporter, luminescence, 24 h; further: % of control where 0% means no effect; nearly all actives have a fitted effect of over 60% in size
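Huh7 cells stably carrying Rab9 promoter–luciferase reporter, plated 1500 cells/well, compound added after 2 h and incubated 24 h at 37 °C; luciferase luminescence then read after 10 min with detection reagent.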
SMN2 splice enh = qHTS Assay for Enhancers of SMN2 Splice Variant Expression. HEK293 SMN2-luciferase splicing reporter, luminescence, 30-36 h. Potency, µM (series often up to 46.1 µM), for inactives: top-dose activity change, positive = activation, hits mostly activators. 210,000 compounds, 2.8% hits. AID 1458, 2008; further: % of control where 0% means no effect; nearly all actives have a fitted effect of over 55% in size
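HEK293 cells carry an SMN2 minigene-luciferase reporter in which exon 7 inclusion puts luciferase in frame. Cells were seeded at 2000 cells/well, attached for 10-12 hours, then exposed to compounds for 30-36 hours at 37C before ONE-Glo luminescence.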
NPC1 promoter act = qHTS Assay for NPC1 Promoter Activators. Huh7 NPC1 promoter luciferase reporter, 24 h. Potency, µM (doses to about 9.22 µM), for inactives: top-dose activation, actives largely listed as activators. 320,000 compounds, 2.4% hits; further: % of control where 0% means no effect; nearly all actives have a fitted effect of over 60% in size
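NPC1 promoter–luciferase Huh7 cells; 24 h compound; luminescence.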
FLuc counter = qHTS profiling assay for firefly luciferase inhibitor/activator using purifed enzyme and Km concentrations of substrates (counterscreen for miR-21 project); Luciferin 4-monooxygenase (Photinus pyralis), P08659; purified FLuc, Km substrates, luminescence inhibition; Potency, µM (titrated, usually from 57.5 µM), inactives show top-dose activity change, negative = inhibition, most hits filed as inhibitors; 360,000 compounds, 6.9% hits; AID 588342, 2011;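 further: plate controls were vehicle for no effect and reference inhibitor for full effect; nearly all actives have a fitted effect of over 55% in size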
Target sequence (P08659 whole entry, looked up): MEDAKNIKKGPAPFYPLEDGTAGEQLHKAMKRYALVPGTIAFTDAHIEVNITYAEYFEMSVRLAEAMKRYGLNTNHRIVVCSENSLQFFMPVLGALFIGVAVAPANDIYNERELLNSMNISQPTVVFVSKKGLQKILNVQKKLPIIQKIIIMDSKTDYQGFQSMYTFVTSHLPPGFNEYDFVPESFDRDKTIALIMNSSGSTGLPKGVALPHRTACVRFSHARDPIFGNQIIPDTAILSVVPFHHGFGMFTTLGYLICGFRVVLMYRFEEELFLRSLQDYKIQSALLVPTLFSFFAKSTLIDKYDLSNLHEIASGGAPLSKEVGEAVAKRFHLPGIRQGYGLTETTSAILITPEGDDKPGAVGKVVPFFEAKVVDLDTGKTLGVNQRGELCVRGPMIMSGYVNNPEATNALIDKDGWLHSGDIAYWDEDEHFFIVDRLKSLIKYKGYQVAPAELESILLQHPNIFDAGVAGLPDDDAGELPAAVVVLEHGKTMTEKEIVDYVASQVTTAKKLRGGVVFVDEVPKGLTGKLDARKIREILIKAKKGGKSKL
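Biochemical qHTS of compounds, final roughly 60 µM downward over six points, against 10 nM purified firefly luciferase using Km concentrations of substrates (10 uM D-luciferin, 10 uM ATP) in Tris acetate pH 7.5 buffer; luminescence output.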
KinaseGlo FLuc = Counterscreen for Luciferase (Kinase-Glo TM) Inhibition | Luciferin 4-monooxygenase (Photuris pensylvanica), Q27757 | Kinase-Glo luciferase, ATP luminescence, 8 min | Potency, µM (top dose mostly 38.3 µM), without a hit: top-dose activity change, negative = inhibition, most hits filed as inhibitors | 200,000 compounds, 0.28% hits | AID 1379, 2008; further: on the % scale 0 is the no-effect control and ±100 the full control effect; nearly all actives have a fitted effect of over 60% in size
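Inhibition of Kinase-Glo luciferase light generation was assessed at 10 uM ATP in pH 7.2 imidazole buffer, with luminescence measured after eight minutes at ambient temperature.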
ELG1 genotoxic = qHTS screen for small molecules that induce genotoxicity in human embryonic kidney (HEK293T) cells expressing luciferase-tagged ELG1 | HEK293T ELG1-luciferase reporter, luminescence, 16 h | Potency, µM (doses to about 46 µM), without a hit: top-dose activity change, positive = activation, usual class: activators | 330,000 compounds, 1.3% hits; further: % of control where 0% means no effect; nearly all actives have a fitted effect of over 60% in size
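HEK293T cells expressing luciferase-tagged ELG1 were exposed to compound or DMSO vehicle for 16 hr at 37 °C and 5% CO2. Luciferase activity was then measured with ONE-Glo after 30 min at room temperature.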
* = called active by the depositor; [ ] = dose if it differs, or a comment. The call rests on the fitted dose curve; in most records, active means well fitted curve in the direction sought with a large enough effect; inconclusive means small, poorly fitted or top-dose-only effect, or another doubt; inactive means no such curve, though single readings can be large; an effect the other way counts as inactive or inconclusive. Potency means the concentration at half of the fitted maximal effect.

Screening O=C(O)c1cc(-c2ccco2)nc2cc3ccccc3cc12 returned Rab9 promoter act 22%, NPC1 promoter act 16%, FLuc counter 8.5µM* and ELG1 genotoxic 10%.
Screening CCOc1ccccc1NC(=O)C1CCCN(S(=O)(=O)c2ccc3c(c2)C(C)(C)C(=O)N3C)C1 (configuration not stated) returned Rab9 promoter act -3%, NPC1 promoter act 0%, FLuc counter 0% and ELG1 genotoxic -2%.
`COC(=O)[C@@]1(C)[C@H]2C(=O)N(C)C(=O)[C@H]2[C@H]2CN=C(SCc3ccc(Cl)cc3)N21` gave ELG1 genotoxic -4%.
`O=C(N/N=C/c1cn(-c2ccccc2)nc1-c1cccs1)c1ccccc1F` gave Rab9 promoter act 5%, SMN2 splice enh 14%, NPC1 promoter act 1%, FLuc counter 21µM*, KinaseGlo FLuc 9% and ELG1 genotoxic -8%.
O=C(O)COc1ccc(NC(=O)c2ccc3c(c2)C(=O)N(C2CCCCC2)C3=O)cc1 was read as Rab9 promoter act -2%, NPC1 promoter act 1%, FLuc counter -1% and ELG1 genotoxic -3%.
For C/C(=N\NC(=O)C1CC1)c1cccc(NC(=O)c2cccc(Cl)c2)c1 the results were Rab9 promoter act 2%, SMN2 splice enh 22%, NPC1 promoter act 3%, FLuc counter inconclusive, KinaseGlo FLuc 4% and ELG1 genotoxic 0%.
Screening Cc1cnc(NC(=O)COc2ccc3c(c2)CCC3)s1 returned Rab9 promoter act inconclusive, NPC1 promoter act 0.56µM*, FLuc counter 1.2µM* and ELG1 genotoxic 0.65µM*.
Nc1ccc(-c2nc3ccccc3s2)cn1 was read as Rab9 promoter act 1.6µM*, NPC1 promoter act 1.3µM*, FLuc counter 4.8µM* and ELG1 genotoxic 9.2µM*.
Screening CCS(=O)(=O)c1ccc(O)c(NC(=O)COc2ccc(Br)cc2)c1 returned Rab9 promoter act -4%, SMN2 splice enh 1%, NPC1 promoter act 0%, FLuc counter 24µM*, KinaseGlo FLuc 4% and ELG1 genotoxic -1%.
O=C1c2oc3ccccc3c(=O)c2C(c2ccc(O)cc2)N1c1nccs1 (configuration not stated) was read as Rab9 promoter act -4%, SMN2 splice enh 1%, NPC1 promoter act -6%, FLuc counter 2%, KinaseGlo FLuc -1% and ELG1 genotoxic 7%.
For O=[N+]([O-])c1ccc(NNC(=S)Nc2ccc(F)cc2)cc1 the results were Rab9 promoter act 13%, SMN2 splice enh -55%, NPC1 promoter act 22%, FLuc counter 19µM*, KinaseGlo FLuc -12% and ELG1 genotoxic 7%.
Screening COc1ccc(C2=Nc3ccccc3OC2)cc1 returned Rab9 promoter act 1.6µM*, SMN2 splice enh inconclusive, NPC1 promoter act 1.6µM*, FLuc counter 0.85µM*, KinaseGlo FLuc -11% and ELG1 genotoxic 0.52µM*.
Screening CN1CCN(CC(=O)N(C)c2nc(-c3ccccc3)cs2)CC1 returned Rab9 promoter act 2.8µM*, SMN2 splice enh -35%, NPC1 promoter act 4µM*, FLuc counter 15µM*, KinaseGlo FLuc -1% and ELG1 genotoxic inconclusive.
Screening CN1CCN(c2nc3c(c(=O)[nH]c(=O)n3C)n2Cc2ccccc2)CC1 returned Rab9 promoter act 1%, NPC1 promoter act -3%, FLuc counter 1% and ELG1 genotoxic 2%.
Cc1cccc(NS(=O)(=O)c2cc(C(=O)NCCC3=CCCCC3)ccc2Cl)c1 was read as Rab9 promoter act -5%, SMN2 splice enh -34%, NPC1 promoter act -3%, FLuc counter -1%, KinaseGlo FLuc -1% and ELG1 genotoxic -10%.
For COc1ccc(CNC(=O)CN2CCN(c3ccccc3)CC2)cc1 the results were Rab9 promoter act 1%, NPC1 promoter act 2%, FLuc counter -2% and ELG1 genotoxic -5%.
`O=C1CNC(=S)N1CCc1ccccc1Cl` gave Rab9 promoter act 1%, NPC1 promoter act -3%, FLuc counter 3% and ELG1 genotoxic 2%.
O=C(Cc1ccccc1[N+](=O)[O-])N1CCc2ccccc2C1 was read as Rab9 promoter act inconclusive, SMN2 splice enh 18%, NPC1 promoter act 24%, FLuc counter -17%, KinaseGlo FLuc 0% and ELG1 genotoxic 9%.
For O=C(Nc1ccc2c(c1)OCO2)C1CC(c2ccccc2Cl)=NO1 (configuration not stated) the results were Rab9 promoter act 2.5µM*, SMN2 splice enh 15%, NPC1 promoter act inconclusive, FLuc counter 2%[2.3 µM], KinaseGlo FLuc 1% and ELG1 genotoxic inconclusive.
Screening COc1ccc(Cl)cc1NC(=O)Cn1c(=O)n(CCC(=O)NCc2ccc3c(c2)OCO3)c(=O)c2ccccc21 returned SMN2 splice enh 2% and FLuc counter 3%.
`Cc1ccc(NC(=O)CN(C)C(=O)CNC(=O)c2sc3ccccc3c2Cl)cc1` gave Rab9 promoter act 25%, NPC1 promoter act inconclusive, FLuc counter 2.7µM* and ELG1 genotoxic 16µM*.
For Nc1ccc(/C=C/c2ccc3ncccc3c2)cc1 the results were Rab9 promoter act 0.28µM*, NPC1 promoter act 0.45µM*, FLuc counter 0.3µM* and ELG1 genotoxic inconclusive.
`CCCCN(CCCC)CCCNC(=O)c1ccc2nc(N3CCCCC3)sc2c1` gave SMN2 splice enh 15% and FLuc counter 4%.
For Cc1cccc(-c2ncc(S(=O)(=O)C(C)(C)C)c(N)n2)c1 the results were Rab9 promoter act 3.2µM*, NPC1 promoter act 4µM*, FLuc counter inconclusive and ELG1 genotoxic 11%.
`COc1ccc(-c2nc(C#N)c(NCCCn3ccnc3)o2)cc1OC` gave Rab9 promoter act 20%, SMN2 splice enh 6.3µM*, NPC1 promoter act 24%, FLuc counter 15µM*, KinaseGlo FLuc 17% and ELG1 genotoxic inconclusive.
CC1CCCC(NC(=O)c2cccs2)C1C (configuration not stated) was read as Rab9 promoter act 0%, NPC1 promoter act -1%, FLuc counter -1% and ELG1 genotoxic -3%.
Screening Cc1ccc(Nc2nnc(SCC(=O)NCCN3C(=O)CSC3=O)s2)cc1C returned Rab9 promoter act 26%, NPC1 promoter act inconclusive, FLuc counter 1.7µM* and ELG1 genotoxic inconclusive.
